# Screening data: PubChem BioAssay, National Center for Advancing Translational Sciences (NCATS)
# Compounds with a hit are over-represented: about 9.9% of the library has one in this group of screens.
# Tau FP inhib: qHTS for Inhibitors of Tau Fibril Formation, Fluorescence Polarization | Microtubule-associated protein tau (Homo sapiens), P10636 | K18 P301L tau heparin fibrillization, Alexa594 FP, 6 h | Potency, µM (titrated, usually from 57.7 µM), without a hit: top-dose activity, negative = inhibition, hits mostly inhibitors | 0.39% of 280,000 active | AID 1468, 2008; further: nearly all actives have a fitted effect of over 55% in size
# Target sequence (P10636 561-689 P618L limits assumed): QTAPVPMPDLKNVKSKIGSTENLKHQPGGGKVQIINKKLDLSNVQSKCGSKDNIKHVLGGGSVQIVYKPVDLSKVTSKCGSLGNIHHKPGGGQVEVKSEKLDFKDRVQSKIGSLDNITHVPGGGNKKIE
#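 Steps: dispense K18 P301L tau (15 uM plus 0.24 uM Alexa 594 tracer, final) in pH 7 sodium acetate; add compound; add heparin (20 uM final); incubate 6 hr, 37 C; add ThT (30 uM final); after 1 hr ambient, read FP.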
# ALDH1A1 inh: qHTS Assay for Inhibitors of Aldehyde Dehydrogenase 1 (ALDH1A1). Aldehyde dehydrogenase 1A1 (Homo sapiens), P00352. Purified ALDH1A1, NADH fluorescence, propionaldehyde substrate. Potency, µM (doses to about 75.3 µM), for inactives: top-dose activity, negative = inhibition, actives largely listed as inhibitors. 7.3% of 220,000 active. AID 1030, 2008; active means well fitted inhibition curve with a large enough effect, not every such curve was filed as active; inconclusive means small, poorly fitted or top-dose-only effect, or another doubt; inactive means no such curve, though single readings can be large or run the other way;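 further: plate controls were no enzyme wells and a reference inhibitor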
# Tau ThT inhib: qHTS for Inhibitors of Tau Fibril Formation, Thioflavin T Binding; recombinant tau K18 P301L, heparin-induced fibrillization, ThT fluorescence; Potency, µM (top dose mostly 57.4 µM), inactives show at the highest dose activity, negative = inhibition, actives largely listed as inhibitors; 2.1% of 270,000 active; further: nearly all actives have a fitted effect of over 55% in size
#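 Heparin-induced (20 uM) aggregation of recombinant human K18 P301L tau, 15 uM unlabeled with 0.24 uM labeled, pH 7 acetate buffer, 6 hr at 37 C with compound. Fibrils quantified by 30 uM ThT fluorescence after 1 hr ambient incubation.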
# KDM4E inh: qHTS Assay for Inhibitors of Human Jumonji Domain Containing 2E (JMJD2E); JMJD2E catalytic domain, FDH-coupled NADH fluorescence (FDH is formaldehyde dehydrogenase); Potency, µM (highest dose often 57.1 µM), for the others: at the top dose activity change, negative = inhibition, hits mostly inhibitors; 1.6% of 230,000 active; AID 2147, 2009; active means well fitted inhibition curve with a large enough effect, not every such curve was filed as active; inconclusive means small, poorly fitted or top-dose-only effect, or another doubt; inactive means no such curve, though single readings can be large or run the other way;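 further: 0% = wells with enzyme and -100% = buffer wells without enzyme; nearly all actives have a fitted effect of over 50% in size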
# Tau fluor cs: Counterscreen qHTS for Inhibitors of Tau Fibril Formation, Fluorescence Polarization. tau K18 P301L Alexa594 fluorescence, heparin fibrillization. Potency, µM (doses to about 57.7 µM), for inactives: at the top dose activity change, negative = decrease. 0.93% of 280,000 active. AID 1463, 2008; further: nearly all actives have a fitted effect of over 55% in size
#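 Human tau K18 P301L (15 uM unlabeled, 0.24 uM Alexa 594-labeled) in 100 mM sodium acetate pH 7 with 20 uM heparin, 6 hr at 37 C. ThT 30 uM added, 1 hr ambient; Alexa 594 FP and total fluorescence read at 555/632 nm.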
# HPGD inh: qHTS Assay for Inhibitors of HPGD (15-Hydroxyprostaglandin Dehydrogenase). 15-hydroxyprostaglandin dehydrogenase [NAD(+)] (Homo sapiens), P15428. purified HPGD, NADH fluorescence kinetic, PGE2 substrate. Potency, µM, without a hit: at the highest dose activity change, negative = inhibition, usual class: inhibitors. 4.3% of 150,000 active. AID 894, 2007; active means well fitted inhibition curve with a large enough effect, not every such curve was filed as active; inconclusive means small, poorly fitted or top-dose-only effect, or another doubt; inactive means no such curve, though single readings can be large or run the other way
# Target sequence (P15428 whole entry, looked up): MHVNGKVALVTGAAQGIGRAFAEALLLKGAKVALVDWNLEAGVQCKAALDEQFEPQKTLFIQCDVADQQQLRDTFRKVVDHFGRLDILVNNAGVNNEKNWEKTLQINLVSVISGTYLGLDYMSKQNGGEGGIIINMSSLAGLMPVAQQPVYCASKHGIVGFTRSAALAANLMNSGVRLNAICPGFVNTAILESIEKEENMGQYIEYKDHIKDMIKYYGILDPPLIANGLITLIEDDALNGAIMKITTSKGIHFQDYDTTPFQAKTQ
#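 NADH formation kinetics: reaction with 30 uM PGE2 and 1 mM NAD+ (final), 20 nM enzyme, Tris-HCl pH 8 with Tween 20, after 15 min compound preincubation at room temperature. Fluorescence change, last versus first of five reads.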
# * = called active by the depositor; ? = inconclusive; nt = no result shown; [ ] = remark or other dose. Unless noted, the call rests on the fitted dose curve; in most records, active means well fitted curve in the direction sought with a large enough effect; inconclusive means small, poorly fitted or top-dose-only effect, or another doubt; inactive means no such curve, though single readings can be large; an effect the other way counts as inactive or inconclusive. Unless noted, on the % scale 0 is the no-effect control and ±100 the full control effect; potency means the concentration at half of the fitted maximal effect.
SMILES,Tau FP inhib,ALDH1A1 inh,Tau ThT inhib,KDM4E inh,Tau fluor cs,HPGD inh
CCOC(=O)c1ccc(NC(=O)Nc2ccc3c(c2)OCCO3)cc1,?,7%,?,-18%,13µM*[quencher],-9%
O=C(CCCOc1ccc(Cl)cc1Cl)Nc1ccncc1,1%,?,-21%,-1%,-29%,14µM*
CCOC(=O)c1c(N)sc(C(=O)N2CCCC2)c1C,2%,-8%,-9%,1%,-9%,?
Brc1ccc(-c2csc(NNC3=NCCCCC3)n2)cc1,-6%,11µM*,?,6%,?,nt
NS(=O)(=O)c1ccc(NC(=S)N2CCN(c3cccc(Cl)c3)CC2)cc1,1%,-10%,?,-2%,-16%,25µM*
COc1ccc(OC)c(NC(=O)c2ccc3c(=O)n(CCc4ccccc4)c(=S)[nH]c3c2)c1,4%,-1%,-9%,-18%,-17%,-20%
COc1ccc(N2CCN(C(=O)CSc3nc4[nH]ncc4c(=O)n3-c3cccc4ccccc34)CC2)cc1,8%,-13%,?,-1%,?,nt
CC1=C(C(=O)Nc2ccccc2)C(c2cccc(O)c2)n2nc(-c3ccccc3Cl)nc2N1 (stereo not given),?,nt,-1%,nt,-29%,nt
Cc1ccc(CNC(=O)CNS(=O)(=O)c2ccc3nc(C)sc3c2)cc1,1%,-1%,9%,-4%,0%,nt
Cc1ccnc(Nc2nc(-c3c(C)nc4sccn34)cs2)c1,7%,6%,7.9µM*,?,14µM*[quencher],-11%
O=C(CCl)N=c1sccn1Cc1ccc(Cl)cc1Cl,-4%,28µM*,-18%,4%,-11%,nt
COc1ccc(-n2c(/C=C/c3cccc(C(F)(F)F)c3)nc3ccccc3c2=O)cc1Cl,-3%,nt,-9%,nt,-12%,nt
Cc1nc2nc(SCC(=O)NC(C)c3ccccc3)nn2c(C)c1Cc1c(F)cccc1Cl (stereo not given),-4%,nt,-24%,nt,-12%,nt
COc1ccccc1-n1cnnc1SCC(=O)Nc1cccc(S(=O)(=O)N2CCCCC2)c1,-1%,0.63µM*,-6%,12%,-23%,-12%
CCOC(=O)NN1C(=O)c2ccccc2NC1c1ccc(N(C)C)cc1 (stereo not given),2%,18µM*,-13%,?,-9%,-11%
CC#C[C@@]1(O)CC[C@H]2[C@@H]3CCC4=CC(=O)CCC4=C3[C@H](c3ccc(N(C)C)cc3)C[C@]21C,nt,7%[20.9 µM],nt,0%[25.5 µM],nt,5%
CC(OC(=O)c1nn(C)c(=O)c2ccccc12)C(=O)NCc1ccc2c(c1)OCO2 (stereo not given),-9%,?,-5%,0%,-5%,20µM*
CCC1=NN2C(=N)/C(=C\c3cccn3-c3cccc(Cl)c3)C(=O)N=C2S1,1%,1.8µM*,?,?,-11%,nt
COc1cc(C(=O)Nc2cc(-c3ccccc3)[nH]n2)cc(OC)c1OC,-15%,-3%,-3%,-13%,-21%,-15%
C/C(Cl)=C\CSc1nnc2n(N)c(=O)c3ccccc3n12,-2%,18µM*,-13%,4%,-8%,-18%
O=c1[nH]c2ccc(Cl)cc2c(=O)n1Cc1ccco1,-3%,?,-8%,-3%,-19%,1%
Clc1cccc(-n2ncc3c(Nc4ccc5c(c4)OCCO5)ncnc32)c1,?,nt,?,nt,6.3µM*[quencher],nt
CNC(=O)[C@H](C)[C@H]1C[C@]1(C)[C@H](NC(=O)OCc1ccccc1)c1ccccc1,-3%,7.9µM*,-11%,1%,-9%,-11%
